A number with no mark means an inactive call. Records with an inconclusive call do not appear. Active and inactive are the calls of the source. Unless noted, calls come from the whole dose curve; as a rule, active = well fitted curve in the direction sought with a large enough effect in the repeat runs; inconclusive = weak or mixed curves; inactive = no such curve, though single readings can be large; an effect the other way counts as inactive or inconclusive.

The source of these data is PubChem BioAssay (Tox21).

Experiment [1] is described as follows: qHTS assay to identify small molecule antagonists of the estrogen receptor alpha (ER-alpha) signaling pathway using the BG1 cell line in the presence of 0.1 nM 17-beta-estradiol - cell viability counter screen (AID 1259241). Note: nearly all actives have a fitted effect of over 40% in size. The method, boiled down: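 Live-cell protease activity (CellTiter-Fluor fluorescence, 30 min) was read in the same wells after VM7Luc4E2 cells had been exposed to compounds with 0.1 nM 17beta-estradiol for 22 hr at 37C.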
Background: Quantitative high-throughput screening tests each substance at several concentrations.

Experiment [2] is described as follows: qHTS assay to identify small molecule antagonists of the androgen receptor (AR) signaling pathway using the MDA cell line in the presence of 0.5 nM R1881 - cell viability counter screen (AID 1259242). Note: nearly all actives have a fitted effect of over 45% in size. The method, boiled down:
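Cells seeded at 3,000/well and allowed 5 hr at 37C, 0% CO2 before compound transfer and R1881 (0.5 nM final) addition; 16 hr later, live-cell protease fluorescence indicated cytotoxicity.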

For experiment [3], the target named is Estrogen receptor (Homo sapiens) (UniProt P03372). The experiment can be described thus: qHTS assay to identify small molecule antagonists of the estrogen receptor alpha (ER-alpha) signaling pathway using the BG1 cell line in the presence of 0.1 nM 17-beta-estradiol (AID 1259244). Note: nearly all actives have a fitted effect of over 50% in size. Put shortly:
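Luciferase signal from VM7Luc4E2 ERE-reporter cells, co-dosed with test compound and 0.1 nM final 17beta-estradiol for 22 h, read with ONE-Glo.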

Experiment [4] in a line: qHTS assay to identify small molecule HDAC inhibitors (AID 1259364).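 Note: wild-type HCT-116 cells with endogenous class I/II HDAC activity; top concentration of the series differs between compounds; nearly all actives have a fitted effect of over 45% in size.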 Put shortly:
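HCT-116 wt cells, 1,500/well, overnight attach. Compounds (DMSO) 2 h, 37 °C. HDAC-Glo I/II, 30 min RT. Luminescence.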

A short description of experiment [5]: qHTS assay to identify small molecule agonists of the sonic hedgehog signaling (Shh) pathway - cell viability counter screen (AID 1259366). Note: nearly all actives have a fitted effect of over 50% in size. The method, boiled down: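 CellTiter-Fluor fluorescence read-out, 1 hr at 37C, added after 23hr compound exposure. Cells: 3T3 Gli1-Luc, an NIH/3T3 clone with stably integrated Gli1-Luc reporter, plated 4hr before compound.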

The nature of experiment [6]: qHTS assay to identify small molecule antagonists of the sonic hedgehog signaling (Shh) pathway - cell viability counter screen (AID 1259367). Note: nearly all actives have a fitted effect of over 55% in size. The method, boiled down: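 Fluorescence read-out (CellTiter-Fluor, 1 hr at 37C) taken after 23 hr compound treatment of 3T3 Gli1-Luc cells stimulated with conditioned medium. Cells were seeded at 2,000 per well and pre-incubated 4 hr.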

Experiment [7] in a line: qHTS assay to identify small molecule agonists of the sonic hedgehog signaling (Shh) pathway (AID 1259368; calls by dose curve;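 note: NIH/3T3-derived 3T3Gli1-Luc cells carrying a stable Gli1-driven firefly luciferase reporter; series mostly up to about 92 µM; nearly all actives have a fitted effect of over 15% in size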). Put shortly:
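Following a 24 hr incubation with DMSO-dissolved compounds at 37 C, 5% CO2, Gli1-Luc NIH/3T3-derived cells received luciferase reagent for 30 min at room temperature prior to luminescence measurement.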

Experiment [8] in a line: qHTS assay to identify small molecule antagonists of the sonic hedgehog signaling (Shh) pathway (AID 1259369; calls by dose curve; note: nearly all actives have a fitted effect of over 45% in size). Put shortly:
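Read-out is luminescence from a firefly luciferase gene controlled by the Gli1 response element, in 3T3Gli1-Luc cells pre-incubated 4hr then exposed to compounds and conditioned medium for 24hr.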

Experiment [9] has as its target Estrogen receptor beta (Homo sapiens) (UniProt Q92731). The experiment can be described thus: qHTS assay to identify small molecule agonists of the estrogen receptor beta (ER-beta) signaling pathway (AID 1259377; active = well fitted activation curve with a large enough effect in the signal ratio in the repeat runs, not every such curve was filed as active; the % refers to the signal ratio; note: potency is the fitted concentration of half-maximal effect). Put shortly:
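Beta-lactamase reporter readout: fluorescence of LiveBLAzer B/G FRET substrate after 2 h at room temperature, following 16 h compound treatment of ER-beta-UAS-bla HEK293T cells at 37C in 2% charcoal-stripped FBS medium.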

Experiment [10] is described as follows: qHTS assay to identify small molecule agonists of the androgen receptor (AR) signaling pathway in the presence of an antagonist - cell viability counter screen (AID 1259379).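 Note: MDA-kb2 human breast cancer cells carrying an MMTV luciferase reporter; series mostly up to about 92 µM; nearly all actives have a fitted effect of over 25% in size.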 The method, boiled down:
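Each compound was tested at 15 concentrations on MDA-kb2 cells in the presence of 3.0uM nilutamide. Viability was measured by CellTiter-Fluor fluorescence after a 16 hr incubation at 37C in a CO2-free atmosphere.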

A short description of experiment [11]: qHTS assay to identify small molecule agonists of the estrogen receptor beta (ER-beta) signaling pathway - cell viability counter screen (AID 1259380). Note: nearly all actives have a fitted effect of over 30% in size. Put shortly:
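Compounds dissolved in DMSO were pin-transferred onto ER-beta-UAS-bla HEK293T cells that had settled 6 hr, and exposure ran 16 hr at 37C. Following the reporter read, CellTiter-Glo luminescence after 30 min at room temperature indicated cytotoxicity.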

Experiment [12] in a line: qHTS assay to identify small molecule antagonists of the estrogen receptor beta (ER-beta) signaling pathway - cell viability counter screen (AID 1259382). Note: series mostly up to about 92 µM; nearly all actives have a fitted effect of over 55% in size. Put shortly:
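CellTiter-Glo ATP luminescence measured after the LiveBLAzer read in the same wells; ER-beta-UAS-bla HEK293T cells, 16 hr compound treatment with 1nM 17-beta-estradiol agonist at 37C, 5% CO2.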

Experiment [13] addresses Estrogen receptor (Homo sapiens) (UniProt P03372). The experiment can be described thus: qHTS assay to identify small molecule agonists of the estrogen receptor alpha (ER-alpha) signaling pathway in the presence of an antagonist (AID 1259383; calls by dose curve; note: nearly all actives have a fitted effect of over 15% in size; note: potency is the fitted concentration of half-maximal effect; for activation: top concentration of the series differs between compounds). The method, boiled down:
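Luminescent ERE-luciferase reporter, VM7Luc4E2 cells (endogenous ER-alpha); 10.0nM ICI-182,780 final; 15-point compound titration; 22hr at 37C; ONE-Glo, 30min RT.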

Experiment [14] is described as follows: qHTS assay to identify small molecule agonists or antagonists of the thyroid stimulating hormone receptor (TSHR) signaling pathway - wild type cell line counter screen (AID 1259384; calls by dose curve). The method, boiled down: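 Wild-type Hek293 cells, 800/well, 18 h at 37C, then compound with Ro20-1724 for 30 min RT. cAMP by HTRF (cAMP-d2/anti-cAMP cryptate), 1 h RT, fluorescence read. 15 concentrations, triplicates.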

In experiment [15] the target is Thyrotropin receptor (Homo sapiens) (UniProt P16473). Kind of experiment: qHTS assay to identify small molecule antagonists of the thyroid stimulating hormone receptor (TSHR) signaling pathway (AID 1259385; calls by dose curve; note: nearly all actives have a fitted effect of over 20% in size). The method, boiled down:
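TSHR-HEK293 cells (800/well) plated 18 h, then compounds with Ro20-1724 and TSH at 1.5 ng/mL final, 30 min at room temperature. cAMP quantified by HTRF (cAMP-d2/anti-cAMP-cryptate, 1 h); 15 concentrations in triplicate.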

For experiment [16], the target named is Estrogen receptor beta (Homo sapiens) (UniProt Q92731). Kind of experiment: qHTS assay to identify small molecule antagonists of the estrogen receptor beta (ER-beta) signaling pathway (AID 1259378; active = well fitted inhibition curve with a large enough effect in the signal ratio in the repeat runs, not every such curve was filed as active; the % refers to the signal ratio). The method, boiled down: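 ER-beta-UAS-bla HEK293T cells in 2% charcoal-stripped FBS medium treated with compound plus 1nM final 17-beta-estradiol for 16 hr at 37C. Beta-lactamase reporter read by FRET substrate fluorescence after 2 hours at room temperature.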
Chain of Estrogen receptor beta (Homo sapiens) (Q92731 whole entry, looked up): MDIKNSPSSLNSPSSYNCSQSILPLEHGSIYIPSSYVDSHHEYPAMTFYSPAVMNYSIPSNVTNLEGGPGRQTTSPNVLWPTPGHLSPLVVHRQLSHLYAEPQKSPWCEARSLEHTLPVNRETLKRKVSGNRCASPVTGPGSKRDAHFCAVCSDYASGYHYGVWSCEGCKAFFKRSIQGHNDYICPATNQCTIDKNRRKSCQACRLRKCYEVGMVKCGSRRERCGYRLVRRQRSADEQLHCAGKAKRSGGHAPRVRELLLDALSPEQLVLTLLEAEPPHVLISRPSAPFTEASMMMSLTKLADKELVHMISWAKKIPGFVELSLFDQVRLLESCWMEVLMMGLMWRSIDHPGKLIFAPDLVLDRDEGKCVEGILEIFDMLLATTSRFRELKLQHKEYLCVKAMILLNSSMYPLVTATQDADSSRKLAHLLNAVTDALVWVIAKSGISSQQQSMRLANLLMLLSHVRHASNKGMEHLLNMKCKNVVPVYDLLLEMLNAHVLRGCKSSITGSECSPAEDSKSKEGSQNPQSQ

The nature of experiment [17]: qHTS assay to identify small molecule HDAC inhibitors - cell viability counter screen (AID 1259365). Note: series mostly up to about 92 µM; nearly all actives have a fitted effect of over 50% in size. Put shortly: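 HCT-116 (wild type), 1,500 cells/well, overnight 37C/5% CO2; compound in DMSO 2hr; CellTiter-Glo 30min RT; luminescence read.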
% is set by controls: 0 for no effect and ±100 for the full control effect.

Chain of Estrogen receptor (Homo sapiens) (P03372 whole entry, looked up): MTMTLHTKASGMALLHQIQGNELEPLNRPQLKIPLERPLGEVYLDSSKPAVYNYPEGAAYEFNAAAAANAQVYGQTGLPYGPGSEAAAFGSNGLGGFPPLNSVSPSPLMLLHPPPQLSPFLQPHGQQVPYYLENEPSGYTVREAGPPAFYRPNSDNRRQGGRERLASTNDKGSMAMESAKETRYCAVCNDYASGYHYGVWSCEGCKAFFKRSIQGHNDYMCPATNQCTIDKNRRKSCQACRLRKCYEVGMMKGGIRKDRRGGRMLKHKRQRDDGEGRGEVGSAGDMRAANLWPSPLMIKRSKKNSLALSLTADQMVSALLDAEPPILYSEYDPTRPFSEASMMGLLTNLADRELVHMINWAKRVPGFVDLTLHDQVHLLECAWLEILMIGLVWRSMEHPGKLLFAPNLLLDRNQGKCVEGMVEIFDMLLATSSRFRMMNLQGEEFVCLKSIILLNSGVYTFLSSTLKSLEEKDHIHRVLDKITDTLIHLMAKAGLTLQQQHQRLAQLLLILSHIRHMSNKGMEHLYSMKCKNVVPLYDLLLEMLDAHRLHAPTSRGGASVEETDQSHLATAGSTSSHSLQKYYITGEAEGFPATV
Chain of Thyrotropin receptor (Homo sapiens) (P16473 whole entry, looked up): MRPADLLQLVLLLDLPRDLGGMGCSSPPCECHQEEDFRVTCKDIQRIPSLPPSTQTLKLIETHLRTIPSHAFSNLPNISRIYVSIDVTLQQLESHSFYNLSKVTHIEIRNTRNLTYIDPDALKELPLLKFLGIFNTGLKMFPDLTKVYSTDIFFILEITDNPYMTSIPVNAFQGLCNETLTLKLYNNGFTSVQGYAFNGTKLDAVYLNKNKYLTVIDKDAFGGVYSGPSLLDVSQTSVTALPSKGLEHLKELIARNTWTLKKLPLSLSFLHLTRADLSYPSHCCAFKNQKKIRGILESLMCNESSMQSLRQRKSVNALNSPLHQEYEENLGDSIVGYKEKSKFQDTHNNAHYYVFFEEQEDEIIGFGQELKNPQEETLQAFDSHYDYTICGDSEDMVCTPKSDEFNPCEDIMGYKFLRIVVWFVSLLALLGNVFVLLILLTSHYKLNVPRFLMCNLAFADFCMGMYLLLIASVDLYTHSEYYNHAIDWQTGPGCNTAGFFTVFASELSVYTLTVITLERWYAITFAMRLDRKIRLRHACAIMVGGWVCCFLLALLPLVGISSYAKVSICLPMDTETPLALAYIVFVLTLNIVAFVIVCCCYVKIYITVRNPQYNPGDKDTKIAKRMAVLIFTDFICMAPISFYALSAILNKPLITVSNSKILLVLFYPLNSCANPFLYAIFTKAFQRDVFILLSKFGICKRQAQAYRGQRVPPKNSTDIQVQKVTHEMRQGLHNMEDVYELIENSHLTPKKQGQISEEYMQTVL

Take `O=C(OCCOCCOCCOC(=O)c1ccccc1)c1ccccc1`: the Potency result in experiment [1], in experiment [2], in experiment [3], in [4], in experiment [5] and in experiment [6] was “inactive” each time. The Potency entry in experiment [7], in experiment [8], in experiment [9], in experiment [10], in experiment [11] and in [12] was “inactive” throughout. Further, the Potency result in [13] and in experiment [15] was “inactive” each time. In addition, the compound was classed as inactive in experiment [14].
Consider `COC=O`, for which the activity change, negative = cytotoxicity is 7.16% [at 8.39 µM] in [1], 0.257% [at 8.39 µM] in experiment [10] and 10.9% [at 8.39 µM] in [12]. Further, the viability change, negative = cytotoxic in experiment [2] was 2.17% [at 8.39 µM]; in experiment [5], 14% [at 8.39 µM]; in [6], 5.98% [at 8.39 µM]. The figures for the activity change, negative = inhibition in experiment [3], in [8] and in experiment [15] were -1.73% [at 8.39 µM], 0% [at 8.39 µM] and 4.44% [at 8.39 µM], respectively. The activity change in experiment [7] was -3.86% [at 8.39 µM, hits give high values]. The activation was 8.91% [at 8.39 µM] in experiment [9] and 1.27% [at 8.39 µM] in experiment [13]. For the same compound, the activity, negative = inhibition in [16] is 1.13% [at 8.39 µM]. Besides, the cAMP activity change in experiment [14] was -7.06% [at 8.39 µM].
On to `CC(C)(C)NCC(O)COc1ccc(NC(=O)NC2CCCCC2)cc1` (stereo not drawn), for which the Potency result in experiment [1], in experiment [2], in experiment [3], in [5], in experiment [6] and in experiment [7] was “inactive” in each case. Moreover, the Potency entry in experiment [8], in experiment [9], in [16], in [11], in experiment [12] and in [13] was “inactive” in each case. Moreover, the Potency entry in experiment [15] was “inactive”. Besides, the compound was called inactive in experiment [17] and in experiment [14].
Turning to `Oc1ccc(Oc2ccccc2)cc1`, the Potency result in experiment [1], in experiment [2], in [3], in [4], in experiment [5] and in experiment [7] was “inactive” each time. Besides, the Potency entry in experiment [10], in experiment [11], in [12] and in experiment [15] was “inactive” in each case. The Potency in experiment [9] was 11.6 µM (active); in [13], 41 µM (active).
In the case of `O=C(O)c1ccc2c(c1)nc(C(=O)NC1CCN(C3CC3)CC1)n2Cc1cc(-c2ccc(Cl)s2)on1`, the activity change, negative = cytotoxicity in experiment [1] was 3.2% [at 19 µM]; in experiment [17], 0.77% [at 19 µM]; in experiment [12] it was -12.8% [at 19 µM]. In addition, the viability change, negative = cytotoxic is 1.29% [at 19 µM] in experiment [2], 1.29% [at 19 µM] in experiment [5] and 0.451% [at 19 µM] in experiment [6]. In addition, the activity change, negative = inhibition in experiment [3] is -4.46% [at 19 µM]; in experiment [8], -2.6% [at 19 µM]; in experiment [15] it was 2.44% [at 19 µM]. For the same compound, the activity change in [7] was -5.1% [at 18.9 µM, hits give high values]. For the same compound, the activation in experiment [9] was -4.72% [at 19 µM]; in experiment [13], 1.43% [at 19 µM]. The cAMP activity change in [14] is 1.96% [at 18.9 µM].
For the compound `CC(C)NC(=O)c1ccccc1N`, the Potency result in [1], in experiment [2], in experiment [3], in experiment [5], in experiment [6] and in experiment [7] was “inactive” each time. Moreover, the Potency entry in experiment [8], in experiment [10], in [11], in experiment [12], in experiment [13] and in experiment [15] was “inactive” in each case. In addition, the compound was called inactive in experiment [17] and in [14].
As to `CC(C)=CCCC(C)C=O` (stereo not drawn), the Potency entry in experiment [1], in [2], in [3], in experiment [4], in [5] and in [6] was “inactive” in each case. Moreover, the Potency entry in experiment [7], in experiment [8], in [16], in experiment [10], in [12] and in experiment [13] was “inactive” throughout. In experiment [15], the Potency result is “inactive”. Moreover, the result in experiment [14] was inactive.
On to `Cc1cc(C)c(C)c(O)c1`, for which the Potency result in experiment [1], in experiment [2], in [3], in experiment [5], in experiment [7] and in experiment [8] was “inactive” throughout. Also, the Potency result in experiment [10], in experiment [11], in [12], in [13] and in [15] was “inactive” throughout. The call in [17] and in experiment [14] was inactive.
For the compound `O=C(O)c1ccc2cc(O)ccc2c1`, the Potency entry in experiment [1], in experiment [2], in experiment [3], in experiment [5], in [7] and in experiment [8] was “inactive” throughout. For the same compound, the Potency result in [9], in [16], in [10], in [11], in experiment [12] and in experiment [13] was “inactive” each time. In experiment [17], the compound was classed as inactive.
